Bioassay records deposited in PubChem BioAssay by National Center for Advancing Translational Sciences (NCATS).
Most compounds without a hit are left out; they make up all but 10% or so of the library.
GPT2 inh – blocks human glutamate pyruvate transaminase 2 | Q8TD30 | Recombinant GPT2, coupled pyruvate oxidase/HRP Amplex Red fluorescence | AID 1671188 | actives 0.25% (n = 100,000) | Potency, µM (top dose mostly 57.7 µM), inactives show top-dose activity change, negative = inhibition, actives largely listed as inhibitors; further: on the % scale 0 is the no-effect control and ±100 the full control effect; nearly all actives have a fitted effect of over 60% in size
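Fluorescence read-out: pyruvate from GPT2 turnover coupled to pyruvate oxidase, HRP and Amplex Red (0.2mM ThPP, 0.2U/mL PO and HRP, 50uM Amplex final). Substrates 250uM a-KG, 2mM L-alanine; enzyme 10ng/uL; 30 min RT.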
Luciferase inh – Photinus pyralis luciferase inhibition | P08659 | purified P. pyralis luciferase, luminescence, biochemical | Potency, µM (doses to about 115 µM), usual class: inhibitors | actives 2.5% (n = 76,000); further: on the % scale 0 is the no-effect control and ±100 the full control effect; nearly all actives have a fitted effect of over 65% in size
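Purified 10nM P. pyralis luciferase with 10uM D-luciferin and 10uM ATP in 50mM Tris acetate pH 7.5, 10mM Mg acetate, 0.01% Tween-20, 0.05% BSA. qHTS titration; luminescence read by CCD imager.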
hNpr1 antagonist – human Npr1 receptor antagonism; HEK293 hNpr1 GloSensor cGMP, ANP-stimulated luminescence; Potency, µM (titrated, usually from 46.3 µM), without a hit: at the top dose activity change, negative = inhibition, actives largely listed as inhibitors; actives 1.6% (n = 76,000); AID 1347048; calls by dose curve; further: on the % scale 0 is the no-effect control and ±100 the full control effect; nearly all actives have a fitted effect of over 60% in size
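Compound pre-incubated 30 min at room temperature on GloSensor-loaded HEK293 cells stably carrying hNpr1 and the pGS-40F cGMP biosensor. Stimulation uses hNppA at 0.1 nM final; luminescence is taken at baseline and 20 min post-agonist.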
NIH3T3 tox – kills NIH 3T3 cells; NIH 3T3 viability, CellTiter-Glo ATP luminescence, 48-72 h; Potency, µM (series often up to 96.7 µM), for inactives: at the highest dose activity change, negative = cytotoxicity, most hits filed as inhibitors; actives 4.3% (n = 94,000); further: on the % scale 0 is the no-effect control and ±100 the full control effect; nearly all actives have a fitted effect of over 55% in size
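Cytotoxicity is measured as loss of cellular ATP: NIH 3T3 cells (400/well) are exposed to compound for 48 or 72 hr at 37 °C, then CellTiter-Glo luminescence is imaged after 10 min at room temperature.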
HEK cytotox – HEK 293 cell cytotoxicity; AID 1345083; Potency, µM (doses to about 115 µM), without a hit: at the highest dose activity change, negative = cytotoxicity, most hits filed as inhibitors; HEK 293 viability, ATP luminescence (CellTiter-Glo), 48-72 h; actives 6.6% (n = 94,000); further: on the % scale 0 is the no-effect control and ±100 the full control effect; nearly all actives have a fitted effect of over 60% in size
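Pintool-delivered compounds were incubated with HEK 293 cells (250 cells/well) at 37 degree Celsius for 48 or 72 hr. ATP-dependent luminescence (CellTiter-Glo) then reported remaining viable cells.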
Npr1 antag conf – hNpr1 antagonism, confirmation assay. Potency, µM (top dose mostly 57.6 µM), for the others: top-dose activity change, negative = inhibition, actives largely listed as inhibitors. shares compounds with hNpr1 antagonist. HEK293 hNpr1 cGMP GloSensor luminescence, ANP-stimulated. actives 76% (n = 1,400); calls by dose curve; further: nearly all actives have a fitted effect of over 70% in size
Npr2 selectivity – hNpr2 antagonism, selectivity versus Npr1 | shares compounds with hNpr1 antagonist | HEK293 hNpr2 GloSensor cGMP luminescence, CNP-stimulated | Potency, µM (top dose mostly 57.6 µM), for the others: at the top dose activity change, negative = inhibition, most hits filed as inhibitors | actives 67% (n = 1,400) | AID 1347046; calls by dose curve; further: nearly all actives have a fitted effect of over 70% in size
FLuc counter – inhibits firefly luciferase, false Npr1 antagonist flag. shares compounds with hNpr1 antagonist. purified FLuc enzyme, luminescence, Km substrate. Potency, µM (highest dose often 57.6 µM), without a hit: top-dose activity change, negative = inhibition, most hits filed as inhibitors. actives 0.7% (n = 1,400); further: 0% is about no effect
GloSensor cGMP – counter-screen for Npr1 antagonists: GloSensor control cell line | HEK293 GloSensor cGMP, SNP-stimulated, luminescence | actives 69% (n = 1,400) | AID 1347051 | shares compounds with hNpr1 antagonist | Potency, µM (doses to about 57.6 µM), for inactives: at the highest dose activity change, negative = inhibition, actives largely listed as inhibitors; calls by dose curve; further: on the % scale 0 is the no-effect control and ±100 the full control effect; nearly all actives have a fitted effect of over 70% in size
The depositor's hits bear a star; [ ] = dose if it differs, or a comment. Unless noted, the call rests on the fitted dose curve; in most records, active means well fitted curve in the direction sought with a large enough effect; inconclusive means small, poorly fitted or top-dose-only effect, or another doubt; inactive means no such curve, though single readings can be large; an effect the other way counts as inactive or inconclusive. Potency means the concentration at half of the fitted maximal effect.

O=[S+]([O-])(Nc1ccccc1)c1ccc2c(c1)OCCN(Cc1ccncc1)C2 was read as GPT2 inh -5%[88.5 µM], Luciferase inh inactive, hNpr1 antagonist inconclusive, NIH3T3 tox inconclusive, HEK cytotox inconclusive, Npr1 antag conf 40µM*, Npr2 selectivity 35µM*, FLuc counter -2%[86.2 µM] and GloSensor cGMP 31µM*.
Screening COc1cccc(-c2noc(CC3CCN(C(=O)COc4cccc(C)c4)CC3)n2)c1 returned GPT2 inh 0%, Luciferase inh inactive, hNpr1 antagonist 20µM*, NIH3T3 tox inconclusive, HEK cytotox inconclusive, Npr1 antag conf inconclusive, Npr2 selectivity 31µM*, FLuc counter 2% and GloSensor cGMP 39µM*.
Cc1noc(C)c1-c1cc2cc(C(C)C)oc2c(-c2ccc(CO)cc2)n1 was read as GPT2 inh -23%[88.5 µM], Luciferase inh inactive, hNpr1 antagonist -7%[70.6 µM], NIH3T3 tox inconclusive and HEK cytotox inconclusive.
`O=C(Nc1cccc(F)c1)N1Cc2[nH]cnc2C[C@H]1c1nc(-c2ccc(C(F)(F)F)cc2)no1` gave GPT2 inh inactive, Luciferase inh inconclusive, hNpr1 antagonist -3%, NIH3T3 tox inconclusive and HEK cytotox inconclusive.
COc1ccc(NC(=O)c2ccc3c(c2)N(S(=O)(=O)c2ccccc2)CC3)cc1 was read as GPT2 inh inactive, Luciferase inh inactive, hNpr1 antagonist 10µM*, NIH3T3 tox -2%, HEK cytotox inconclusive, Npr1 antag conf 24µM*, Npr2 selectivity 24µM*, FLuc counter -14% and GloSensor cGMP 22µM*.
Cc1ccc(-c2noc(CCCC(=O)N3CCC(CCOc4ccccc4F)C3)n2)cc1 (stereo not given) was read as GPT2 inh -2%, Luciferase inh inactive, hNpr1 antagonist 4.5µM*, NIH3T3 tox inconclusive, HEK cytotox inconclusive, Npr1 antag conf 17µM*, Npr2 selectivity 19µM*, FLuc counter -3% and GloSensor cGMP 15µM*.
Screening c1ccc(COC2CCN(c3nccc(-c4cccnc4)n3)CC2)nc1 returned GPT2 inh inactive, Luciferase inh inactive, hNpr1 antagonist 1%, NIH3T3 tox inconclusive and HEK cytotox inconclusive.
Screening O=C(NCCc1ccccc1)c1cn2cc(-c3cccc(C(F)(F)F)c3)sc2n1 returned GPT2 inh inactive, NIH3T3 tox -12% and HEK cytotox inconclusive.
COc1cccc([S+](=O)([O-])N2CC(Oc3ccc4c(c3)OCO4)C2)c1 was read as GPT2 inh 5%, NIH3T3 tox -1% and HEK cytotox -22%.
`COCCC(=O)NCCC1CCN(C(=O)Nc2ccc(C)cc2)CC1` gave GPT2 inh inactive, Luciferase inh inconclusive, hNpr1 antagonist 3%, NIH3T3 tox inactive and HEK cytotox 16%.
